NSD2 inh = blocks human histone methyltransferase NSD2. O96028. NSD2 peptide methylation, AlphaScreen, 120 min. inhibition, % at 12.5 µM. 310,000 compounds, 0.54% hits; in the data active means inhibition above about 50%
PfHsp90 set2 = inhibits growth of yeast expressing Plasmodium falciparum Hsp90; S. cerevisiae expressing PfHsp90, BacTiter-Glo ATP, 48 h; yeast lacking PDR1 and PDR3 efflux regulators; inhibition, % at 9.4 µM; 310,000 compounds, 0.32% hits;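 active means every replicate shows inhibition above about 80%, whatever the replicate mean, limit read from the data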;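 further: 0% = DMSO neutral controls and 100% = 20 µM radicicol positive controls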
SIRT5 block = inhibitors of human sirtuin-5 desuccinylase; Q9NXA8; Purified SirT5, succinyl-peptide AMC, trypsin-coupled fluorescence; inhibition, % at 15 µM; 330,000 compounds, 1.1% hits; in the data active means inhibition above about 15%
Target sequence (Q9NXA8 whole entry, looked up): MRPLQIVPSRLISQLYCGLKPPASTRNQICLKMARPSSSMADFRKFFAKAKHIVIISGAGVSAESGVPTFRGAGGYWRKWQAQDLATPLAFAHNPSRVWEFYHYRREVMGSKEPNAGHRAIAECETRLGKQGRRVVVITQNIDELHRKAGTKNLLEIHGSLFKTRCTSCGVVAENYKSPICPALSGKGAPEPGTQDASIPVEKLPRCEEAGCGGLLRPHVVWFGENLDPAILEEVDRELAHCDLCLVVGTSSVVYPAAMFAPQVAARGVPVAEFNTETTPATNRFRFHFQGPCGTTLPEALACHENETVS
ARNT TACC3 PPI = disrupts binding between human ARNT and TACC3; Q9Y6A5; AlphaScreen His-ARNT PAS-B/GST-TACC3 binding, luminescence; TACC3 fragment carries E629A point mutation; inhibition, % at 9.99 µM; 390,000 compounds, 0.66% hits; AID 623870;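 active means mean inhibition of replicates at least 50% and at least half of replicates each reaching 50%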;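 further: 0% = complete ARNT plus TACC3 wells and 100% = ARNT alone without TACC3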
Casp6 inh = blocks human caspase-6 cleavage activity; P55212; purified caspase-6, Z-VEID-R110 cleavage fluorescence; inhibition, % at 12.5 µM; 350,000 compounds, 0.53% hits;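 active means mean inhibition across replicates at least about 35%, with every replicate also reaching that limit, limit read from the data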;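 further: 0% = median of neutral control wells and 100% = no fluorescence left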
Target sequence (P55212 24-179 limits assumed): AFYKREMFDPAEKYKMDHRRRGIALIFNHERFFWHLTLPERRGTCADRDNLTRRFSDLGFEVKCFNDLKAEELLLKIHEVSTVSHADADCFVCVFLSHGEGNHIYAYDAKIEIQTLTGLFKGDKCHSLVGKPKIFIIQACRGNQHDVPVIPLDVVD
Target sequence (P55212 194-293 limits assumed): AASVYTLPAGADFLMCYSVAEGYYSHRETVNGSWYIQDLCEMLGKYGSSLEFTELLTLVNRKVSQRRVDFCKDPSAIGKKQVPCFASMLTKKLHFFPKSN
Numbers without * were called inactive; . = not tested or not shown. Sampled rows, rich in hits. Any-hit rate of the full collection: about 2.1%.

SMILES	NSD2 inh	PfHsp90 set2	SIRT5 block	ARNT TACC3 PPI	Casp6 inh
C[C@@H]1CCCCO[C@@H](CN(C)S(=O)(=O)c2ccc(F)cc2)[C@H](C)CN([C@H](C)CO)C(=O)c2cc(NC(=O)Nc3ccc(F)cc3)ccc2O1	.	.	.	-10	.
Cc1cccc(-c2ccc([C@H]3[C@H]4CN(C(=O)NC5CCCCC5)CC(=O)N4[C@H]3CO)cc2)c1	.	.	0	.	0
Cc1ccc(S(=O)(=O)Nc2ccc3c(c2)C(=O)N([C@@H](C)CO)C[C@H](C)[C@H](CN(C)Cc2ccc(C(F)(F)F)cc2)OCCCC[C@@H](C)O3)cc1	.	.	18*	5	0
COc1ccc2c3c(n(C)c2c1)[C@H](CO)N(C(=O)c1cnccn1)CC31CCN(C(=O)c2ccncc2)CC1	.	.	2	.	3
COc1cc2[nH]c(=S)nc(NCc3ccc(C)cc3)c2cc1OC	5	-31	0	31	6
Cc1sc2ncnc(SCC(=O)Nc3ncccc3O)c2c1C	8	1	2	22	43*
CSc1nc2ccc(Cl)cc2[nH]1	0	.	.	0	.
CCOC(=O)n1c(=O)n(C)c2ccc(Cl)cc21	3	-2	20*	11	0
COC(=O)CCC(=O)OC1(C)C(=O)C=C2C=C(C3CC3)N(CCCOC(C)C)C=C2C1=O (centres undefined)	.	18	.	75*	.
COc1ccccc1CNC(=O)C[C@@H]1C=C[C@H](NC(=O)CN(C)C)[C@@H](CO)O1	.	.	-2	8	4
CCN=C1S/C(=C/c2ccc(-c3ccc(Cl)cc3C(=O)O)o2)C(=O)N1CC	-3	4	6	7	36*
CC(Sc1nnc(COc2ccc(Cl)cc2)n1Cc1ccccc1)C(=O)O (centres undefined)	-2	-35	-2	-6	-3
Cc1cccc2cc(CN(Cc3nnnn3C3CCCCC3)C3CCCC3)c3nnnn3c12	-5	105*	.	-8	.
CCC(=O)N1CC(=O)N2[C@H](CO)[C@H](c3ccc(-c4ccccc4F)cc3)[C@H]2C1	.	.	-2	.	.
C[C@H](CO)N1C[C@H](C)[C@H](CN(C)Cc2ccc(Oc3ccccc3)cc2)Oc2ccc(NS(=O)(=O)c3ccccc3)cc2C1=O	.	.	14	9	0
N/C(Cc1ccc(Cl)cc1Cl)=N\OC(=O)c1ccc(Br)o1	-1	98*	-1	-3	1
COCCNC(=O)[C@H]1[C@H](CO)[C@H]2Cn3c(ccc(-c4ccccc4F)c3=O)[C@H]2N1C(=O)C1CC1	.	.	-7	1	2
COC(=O)[C@H]1[C@H](CO)[C@H]2Cn3c(ccc(-c4ccncc4)c3=O)[C@H]2N1Cc1ccccc1F	.	.	-3	-4	8
CS(=O)(=O)Nc1ccc2c(c1)[C@@H]1C[C@@H](CC(=O)NCc3ccc(Oc4ccccc4)cc3)O[C@@H](CO)[C@@H]1O2	.	.	1	2	-2
CCS(=O)(=O)Nc1ccc2c(c1)C(=O)N(C)C[C@H](OC)[C@@H](C)CN(C)[C@H](C)CO2	.	.	-4	1	0
Cc1ccc(-n2[nH]c(C)c(/C=N/Nc3ccc([N+](=O)[O-])cc3[N+](=O)[O-])c2=O)cc1C	62*	19	.	4	.
CC(C)(C)c1ccc(C(=O)CC(Sc2ccc(Cl)cc2)C(=O)O)cc1 (centres undefined)	5	81*	1	5	15
CC(C)CC#Cc1ccc2c(c1)O[C@H](CN(C)C(=O)c1ccccc1F)[C@@H](C)CN([C@H](C)CO)S2(=O)=O	.	.	-2	-7	1
Cc1ccc(S(=O)(=O)Nc2ccc3c(c2)C(=O)N([C@H](C)CO)C[C@H](C)[C@H](CN(C)C(=O)Cc2ccccc2)OCCCC[C@H](C)O3)cc1	.	.	16*	35	1
O=c1cnnc(N/N=C/c2ccc3c(c2)OCO3)[nH]1	0	15	-2	15	0
SMILES	NSD2 inh	PfHsp90 set2	SIRT5 block	ARNT TACC3 PPI	Casp6 inh
C=CCn1c(SCCN2CCOCC2)nc2c1c(=O)[nH]c(=O)n2C	2	9	.	-3	.
N#C/C(=C/c1ccc(O)c(O)c1)c1nc2ccccc2[nH]1	67*	26	2	19	34
C[C@H](CO)N1C[C@H](C)[C@@H](CN(C)Cc2ccc(C(F)(F)F)cc2)Oc2ccc(NS(C)(=O)=O)cc2CC1=O	.	.	16*	-1	1
C[C@@H](NC(=O)N(C)C[C@@H]1OCc2ccccc2-c2c(n(C)c3ccccc23)C(=O)N([C@@H](C)CO)C[C@@H]1C)c1ccccc1	.	.	-4	-17	1
C[C@@H]1CN([C@@H](C)CO)C(=O)Cc2cc(NC(=O)Cc3ccccc3)ccc2O[C@H]1CN(C)C	.	.	-6	-7	-6
O=C1c2cccnc2-c2ncccc21	-4	18	.	29	.
C[C@H](CO)N1C[C@H](C)[C@@H](CN(C)Cc2ccccc2C(F)(F)F)OCc2ccccc2-c2ccccc2C1=O	.	.	30*	.	2
COc1cc([N+](=O)[O-])cc(/C=N/NC(=O)c2cccnc2)c1O	5	-32	6	73*	14
O=c1c2ccccc2nc(SCc2ccccc2F)n1C1CCCC1	2	-2	.	47*	38*
C[C@@H]1CN([C@@H](C)CO)C(=O)c2cc(-c3ccc(F)cc3)cnc2O[C@@H]1CN(C)CC1CC1	.	.	-3	-4	1
C[C@H]1CN([C@@H](C)CO)C(=O)c2ccccc2-c2ccccc2CO[C@@H]1CN(C)C(=O)Nc1ccccc1C(F)(F)F	.	.	21*	11	1
COc1cc2c(cc1OC)C(=S)NC1(CCCC1)C2	-2	4	38*	6	0
CO[C@@H]1CN(C)C(=O)c2cc(NC(=O)Cc3ccccc3)ccc2OC[C@@H](C)N(CC2CC2)C[C@H]1C	.	.	5	-5	-1
O=C(c1[nH]c(C(F)(F)F)nc1-c1ccccc1)N1CCCN(Cc2ccc(F)cc2)CC1	.	.	29*	.	-4
Cc1cc2c(Nc3ccccc3)ncnc2s1	-3	.	16*	-4	-5
COc1ccccc1S(=O)(=O)N[C@H]1C=C[C@H](CC(=O)N2CCCCC2)O[C@@H]1CO	.	.	1	-7	0
Cc1nn(CC(=O)N(C)C)c(=O)c2ccccc12	-4	.	19*	4	-1

Compound activity as filed in PubChem.
